The source of these data is PubChem BioAssay AID632 (National Center for Advancing Translational Sciences (NCATS), 2007).

Some of the results follow. Unmarked numbers belong to inactive results. The source made the active and inactive calls.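 How the source made its calls: active means compound lowering the Hsp90 and TPR2A binding signal, whether or not the linker counterscreen also flagged it as an artifact; inactive means the rest.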

The experiment concerns Hsp90 C-terminal peptide / TPR2A co-chaperone interaction. Kind of experiment: Confirmation Concentration-Response Assay and Counterscreen for Disrupters of an Hsp90 Co-Chaperone Interaction. The conditions noted are these: AlphaScreen TPR2A-His6 / biotin-Hsp90 peptide binding; at 46 µM (top of the series) unless noted. The source says: NIH Chemical Genomics Center [NCGC] NIH Molecular Libraries Screening Centers Network [MLSCN] MLSCN Grant: X01 MH077625-01 NCGC Assay Overview: Hsp90 (heat shock protein 90) is the essential molecular chaperone and it accounts for 1-2% of all cytosolic proteins and is critical for the activity of diverse cellular proteins that are involved in a variety of cellular processes, including development, cell cycle, and steroid hormone signaling. Its client proteins include signaling kinases such as IGF1R, Akt, v-Src, Raf-1; regulators of cell survival such as Bcr-Abl; and transcription factors such as mutated p53, estrogen and progesterone receptors. Hsp90 has emerged as an important target for cancer treatment due to its essential role in maintaining transformation and regulating the function of oncogenic signaling proteins. The in vivo function of Hsp90 is regulated by the binding and hydrolysis of ATP at its N-terminal. Geldanamycin binds to ATP site and inhibit Hsp90 function. Geldanamycin and its analogues are under clinical trials in cancer patients. […] This domain contains the binding site for tetratricopeptide repeat (TPR) domains on HOP (Hsp Organizing Protein). TPR is a structural motif used by a significant number of cochaperones by which the in vivo function of Hsp90 is regulated. TPR2A on HOP binds specifically to MEEVD motif of the C-terminal of Hsp90. […]
NCGC Assay Protocol Summary: The assay was performed to confirm activity from an initial qHTS screen, and to counterscreen for alpha screen platform artifacts. All samples were reordered, as powders when available, and sample material was evaluated for impurities and/or incorrect molecular mass at NCGC. […] Plates were read on EnVision (PerkinElmer, Boston, MA).TPR2A-His6 was produced using a bacteria expression system and purified using a well developed method (Ghosh et al., 2000). […] TPR2A-His6 binding to biotin-Hsp90 will bring streptavidin donor beads and nickel chelate acceptor beads (PerkinElmer) together and can be measured by Alpha reading by EnVision (PerkinElmer). […]
On the technique in general: Counterscreens check selectivity or assay interference.
As to `CCOC(=O)c1c(NC(=O)CSc2nnc(Cc3csc(N)n3)n2C)sc(C)c1C`, the activity, negative = inhibition was -99.5% [alpha-screen platform artifact] (active).
For `Oc1c(C(c2ccccn2)N2CCOCC2)ccc2cccnc12` (stereo not drawn) the value was -99.8% [alpha-screen platform artifact] (active); for `Cc1nnc2[nH]c(=O)n(C)c(=O)c2n1`, 5.91% [at 40 µM].
